Tgondii IFNg = T. gondii growth inhibition with IFN-gamma, primary screen, cell-based | activity change, negative = inhibition, % (no concentration beside the values) | Toxoplasma gondii growth in IFN-gamma-treated host cells; stronger effect = lower value | AID 1259416, 2018 | 69,000 tested, 3.8% active; in the data active means activity change below about -70%, passing the limit was not always enough;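 further: host cells are HeLa cells infected with Toxoplasma gondii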
Starred values were filed as active, the others as inactive. This excerpt belongs to a sample that is enriched for hits.

`CCS(=O)(=O)N1CCC2(CC1)OC(=O)C(C)=C2C(=O)NCCN1CCOCC1` gave Tgondii IFNg 17.
Screening O=c1oc2ccc(Cl)cc2cc1-c1csc(-c2cccc([N+](=O)[O-])c2)n1 returned Tgondii IFNg -3.
For CC(NC(=O)CCc1nc2ccccc2c(=O)[nH]1)c1ccccc1 (stereo not drawn) the results were Tgondii IFNg 16.
Screening COc1ccc(C[C@H](NC(=O)[C@H](C)NC(=O)CN2CCOCC2)C(=O)N[C@@H](Cc2ccccc2)C(=O)[C@]2(C)CO2)cc1 returned Tgondii IFNg -74*.
`Cc1onc(-c2ccccc2)c1NC(=O)NCc1csc(-c2cccs2)n1` gave Tgondii IFNg 7.
`Cc1oc(-c2ccc(NC(=O)c3ccccc3F)cc2)nc1Cn1cccn1` gave Tgondii IFNg -59.
For Cc1ccc2[nH]nc(C(=O)N3CCOC(CCCC(C)C)C3)c2c1 (stereo not drawn) the results were Tgondii IFNg -18.
Screening O=C(O)C1CC2(CCNCC2)CN1Cc1cn[nH]c1-c1ccc(F)cc1 (stereo not drawn) returned Tgondii IFNg -5.
For CCn1c(-c2cc(NC(=O)c3cncc(Br)c3)n[nH]2)cc2cc(OC)ccc21 the results were Tgondii IFNg 37.
`Cc1cc(C)n(S(=O)(=O)c2ccccc2)n1` gave Tgondii IFNg -3.
Screening CC(C)OC(=O)c1cc2c(ccn2C)n1CCC#N returned Tgondii IFNg -63.
`Cc1ccc(C(=O)O)cc1NC(=O)c1cccs1` gave Tgondii IFNg -3.
Screening CCCOc1ccc(N2C(=O)CC(SCc3nc4ccccc4[nH]3)C2=O)cc1 (stereo not drawn) returned Tgondii IFNg 43.
For COc1ccc(S(=O)(=O)N(C)C[C@H]2OCCCC[C@H](C)Oc3ccc(NC(=O)Cc4ccccc4)cc3C(=O)N([C@H](C)CO)C[C@H]2C)cc1 the results were Tgondii IFNg -48.
`COc1ccc(COc2ccc(Cc3cnc(N)nc3N)cc2OC)cc1` gave Tgondii IFNg -77*.
For Cc1cc(C)n(Cc2nc(-c3ccc(NC(=O)COc4ccccc4)cc3)oc2C)n1 the results were Tgondii IFNg -2.
Cc1cccc(-n2ccnc2-c2cnc(NCC3CCCO3)nc2)c1 (stereo not drawn) was read as Tgondii IFNg -12.
For CCS(=O)(=O)Nc1ccc2c(c1)C(=O)N(C)C[C@@H](OC)[C@H](C)CN(CC1CCCCC1)[C@H](C)CO2 the results were Tgondii IFNg -12.
Screening Cc1cc(CSc2nc3ccccc3[nH]2)c(C)cc1CSc1nc2ccccc2[nH]1 returned Tgondii IFNg -96*.
For O=C(Cn1ncc2c(N3CCCC3)ncnc21)NCc1ccncc1 the results were Tgondii IFNg -35.
Cc1ccc(N=Nc2c(-c3ccccc3)[nH]n(C(N)=S)c2=O)cc1 was read as Tgondii IFNg -105*.
Screening COc1ccc(OC)c(C2CCN(Cc3ncccc3C(=O)O)C2)c1 (stereo not drawn) returned Tgondii IFNg 4.
CC(C)CC(=O)NCCc1csc(-c2ccc(Cl)cc2)n1 was read as Tgondii IFNg 20.
For CN1CCN(Cc2nc3ccccc3n2C)CC(Cc2cccc(-c3cccnc3)c2)C1=O (stereo not drawn) the results were Tgondii IFNg -10.
CC/C(=C(\c1ccc(O)cc1)c1ccc(OCCN(C)C)cc1)c1ccccc1 was read as Tgondii IFNg -98*.
Cc1nc(C)c(C(=O)N2CC(C(=O)N3CCCCCC3)C2)o1 was read as Tgondii IFNg -5.
For Nc1nc(-c2ccc3c(c2)Cc2ccccc2-3)cs1 the results were Tgondii IFNg -33.
Screening CCc1ccccc1NC(=O)N1CCC2(CC1)NC(=O)c1cc(F)ccc1N2C returned Tgondii IFNg -27.
Screening CCOc1ccccc1-c1nc(Cn2ccn3nc(-c4ccccc4OC)cc3c2=O)c(C)o1 returned Tgondii IFNg inactive.
`O=C(Nc1cccc2ccccc12)N1CCOCC1` gave Tgondii IFNg 181.
For Cc1ccc(C(=O)Nc2ccc(-c3nc(Cn4nc(C)cc4C)c(C)o3)cc2)c(C)c1 the results were Tgondii IFNg 115.
For Cn1c(C#N)ccc1-c1ccc2c(c1)C(C)(C)OC(=S)N2 the results were Tgondii IFNg -83*.
CCCn1cnnc1CNc1nc(-c2cccnc2)nc2c1cnn2C was read as Tgondii IFNg 8.
Screening O=C(NCc1ccco1)C(Sc1ccccc1)c1ccccc1 (stereo not drawn) returned Tgondii IFNg -3.
`CC(C)ON([C@@H](C(=O)NO)C(C)C)S(=O)(=O)c1ccc(-c2ccccc2)cc1` gave Tgondii IFNg -75*.
`CC(=O)N1CCC(N(CCN2CCOCC2)C(=O)c2cc3cc(C)ccc3o2)CC1` gave Tgondii IFNg 11.
Screening Cc1ccc2[nH]c(C)c(CC(=O)N3CCCC(c4nnc(-c5ccsc5)o4)C3)c2c1 (stereo not drawn) returned Tgondii IFNg -3.
For COCCN1CCc2c(CNC(=O)c3cnn(C)c3)cncc2C1 the results were Tgondii IFNg -7.
For CCNC(=O)c1ccc(-c2nc(CN3CCN(c4ccccc4)CC3)c(C)o2)cc1 the results were Tgondii IFNg 45.
`CCc1ccccc1S(=O)(=O)N1CCc2nc(-c3ccc(OC)cc3)sc2C1` gave Tgondii IFNg -92*.
Nc1nc2c(c(Nc3ccccc3)n1)C(=O)CCC2 was read as Tgondii IFNg 13.
COC(=O)c1cc(C)nc2c1c(=O)nc(SCc1nc(-c3ccccc3C)oc1C)n2C1CC1 was read as Tgondii IFNg inactive.
For C[C@H](CO)N1C[C@H](C)[C@H](CN(C)S(=O)(=O)c2ccc([N+](=O)[O-])cc2)OCc2ccccc2-c2c(n(C)c3ccccc23)C1=O the results were Tgondii IFNg -72*.
`Cc1ccc(S(=O)(=O)Nc2ccc(S(=O)(=O)Nc3nc(C)cc(C)n3)cc2)cc1` gave Tgondii IFNg 48.
O=C(O)CSCCCC(=O)Nc1ccc(Br)cc1 was read as Tgondii IFNg -3.
Cc1noc(C)c1NC(=O)Nc1ccc2c(c1)C(=O)N([C@H](C)CO)C[C@@H](C)[C@@H](CN(C)S(=O)(=O)c1cccs1)OCCCC[C@H](C)O2 was read as Tgondii IFNg -42.
For CC[C@H](CO)Nc1nc(NCc2ccc(-c3ccccn3)cc2)c2ncn(C(C)C)c2n1 the results were Tgondii IFNg -79*.
CCc1nc(OCC(=O)Nc2ccc(Br)cc2)c2ccccc2n1 was read as Tgondii IFNg -8.
For CCC1=NOC(CNc2ncc(F)c(N3CCOCC3)n2)C1 (stereo not drawn) the results were Tgondii IFNg -47.
`O=C(CSc1nc2ccccc2n1Cc1ccccc1)Nc1ccccn1` gave Tgondii IFNg -6.
Screening CC(C)Nc1ncc(-c2nccn2Cc2ccc(F)c(F)c2)cn1 returned Tgondii IFNg -46.
Screening COCCN(Cc1cccc2ccccc12)C(=O)c1cn(-c2ccccc2)nn1 returned Tgondii IFNg -18.
CCCCN(CC)CCNC(=O)C1=C(C)C(=O)OC12CCN(S(C)(=O)=O)CC2 was read as Tgondii IFNg 8.
CCC(=O)Nc1ccc2c(c1)C(=O)N(C)C[C@@H](OC)[C@@H](C)CN(C(=O)Cc1cccnc1)[C@H](C)CO2 was read as Tgondii IFNg 75.
`CC(C)c1ccc2[nH]c(=O)c(CNc3ccc4[nH]ncc4c3)cc2c1` gave Tgondii IFNg -82*.

Compound activity from PubChem.
